Results as given in PubChem BioAssay (NCI).
This is part of a sample that, as a whole, favours compounds with a hit. Of some 79,000 tested, about 15% had one in any assay. A number with no mark means an inactive call. Calls of active or inactive are those of the source. Cut-off read from the data, not from the text of the source: active = growth inhibition above about 70%; inactive = the rest.

Assay: NCI Yeast Anticancer Drug Screen. Data for the CLN2oe strain (AID 163);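 note: 0% = growth of vehicle-only control cultures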
Conditions: S. cerevisiae CLN2oe strain, stronger effect = higher value
Method: Growth inhibition of yeast strains with defined genetic alterations is measured as a screen for potential anti-cancer activity. Selected strains with alterations in DNA damage repair or cell cycle control were exposed to compounds and growth inhibition was measured relative to vehicle treated controls. The strain used in this assay is CLN2oe

SMILES | growth inhibition (at 1.2 µM) | growth inhibition (at 3.7 µM) | growth inhibition (at 11.0 µM) | growth inhibition (at 33.0 µM) | growth inhibition (at 100.0 µM)
c1ccc(-c2cc(C3CO3)c3ccccc3n2)cc1 (stereo not given) | -7% | -11% | -11% | 4% | 97% (active)
CCCN=Cc1cc(Cc2ccc(O)c(C=NCCC)c2)ccc1O | 78% (active) | 97% (active) | 98% (active) | 99% (active) | 98% (active)
O=[N+]([O-])c1cc(Cl)ccc1S(=O)(=O)c1ccc(Cl)cc1[N+](=O)[O-] | -2% | -4% | 9% | 82% (active) | 79% (active)
NC(N)=NS(=O)(=O)c1ccc(Nc2c3ccccc3nc3c(C(=O)NC(CO)(CO)CO)cccc23)cc1 | 2% | 2% | 4% | 1% | 1%
CCOC(=O)C(Cc1c2ccccc2cc2ccccc12)(NC(C)=O)C(=O)OCC | -3% | -2% | -6% | 0% | -2%
CCCCCCNCCCNc1c2ccccc2nc2cccc([N+](=O)[O-])c12 | -6% | -6% | -5% | 29% | 93% (active)
CCC(=O)C1=C(O)c2cc(OC)ccc2CC1C(=O)OC (stereo not given) | -7% | -8% | 2% | 10% | 21%
c1cc(-c2sc(-c3ccncc3)c(-c3ccncc3)c2-c2ccncc2)ccn1 | -7% | 1% | -1% | 25% | 89% (active)
